According to paper PMC7862700, “An all-to-all approach to the identification of sequence-specific readers for epigenetic DNA modifications on cytosine”:

These sequences were tested against T1, ELF5 (Homo sapiens, UniProt Q9UKW6-2 1-255) (assay: DAPPL (digital affinity profiling via proximity ligation, sequencing); 10 mM Tris-HCl pH 7.5, 50 mM NaCl, 1 mM DTT, 4% glycerol, room temperature, 30 min; GST-TFs on glutathione beads, 16-mer random dsDNA library, 0.1% formaldehyde crosslink after washing; high values mean tight binding). Settings: protein: recombinant; tags: N-terminal GST; dsDNA, one strand shown.
T1 sequence: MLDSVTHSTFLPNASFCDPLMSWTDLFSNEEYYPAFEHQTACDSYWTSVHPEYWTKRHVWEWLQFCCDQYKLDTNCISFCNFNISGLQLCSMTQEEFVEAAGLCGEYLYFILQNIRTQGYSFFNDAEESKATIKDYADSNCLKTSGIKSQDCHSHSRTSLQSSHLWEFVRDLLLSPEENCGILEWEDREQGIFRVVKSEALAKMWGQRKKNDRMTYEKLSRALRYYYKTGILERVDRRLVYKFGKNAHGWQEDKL
Procedure, shortened: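 Human transcription factors fused to GST were expressed in yeast, captured on glutathione beads, given DNA barcodes and pooled with a GST-only negative control. Pools were incubated with 200 nmole of a 16-mer random double-stranded DNA library in Tris/NaCl/DTT/glycerol buffer at room temperature for 30 min. They were then washed, crosslinked with 0.1% formaldehyde, proximity-ligated (BsaI/T4 ligase, 1 h, 37 °C), PCR-amplified and sequenced on an Illumina NextSeq500. Binding signal is each 6-mer's read frequency for a factor divided by its frequency for the GST control.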

| Sequence | binding signal |
| --- | --- |
| TTTCAA | 1.26 fold enrichment (6-mer frequency, TF over GST control) |
| AATCAG | 1.04 fold enrichment (6-mer frequency, TF over GST control) |
| TAAAGA | 1.05 fold enrichment (6-mer frequency, TF over GST control) |
| ACATAC | 1.14 fold enrichment (6-mer frequency, TF over GST control) |
| GCCTTT | 1.3 fold enrichment (6-mer frequency, TF over GST control) |
| TTTGTC | 1.22 fold enrichment (6-mer frequency, TF over GST control) |
| CCCACG | 1.15 fold enrichment (6-mer frequency, TF over GST control) |
| CTGACA | 1.26 fold enrichment (6-mer frequency, TF over GST control) |
| ACTGGC | 1.04 fold enrichment (6-mer frequency, TF over GST control) |
| CTCCAT | 1.24 fold enrichment (6-mer frequency, TF over GST control) |
| GCTCTT | 1.52 fold enrichment (6-mer frequency, TF over GST control) |
| CCTCGC | 1.41 fold enrichment (6-mer frequency, TF over GST control) |
| ATGTGT | 1.04 fold enrichment (6-mer frequency, TF over GST control) |
| ACTCAT | 1.32 fold enrichment (6-mer frequency, TF over GST control) |
| TAAACA | 1.22 fold enrichment (6-mer frequency, TF over GST control) |
| GTAATC | 1.18 fold enrichment (6-mer frequency, TF over GST control) |
| CCGATC | 1.1 fold enrichment (6-mer frequency, TF over GST control) |
| TTTGGG | 1.26 fold enrichment (6-mer frequency, TF over GST control) |
| CCGGAA | 6.42 fold enrichment (6-mer frequency, TF over GST control) |
| ACGACA | 1.18 fold enrichment (6-mer frequency, TF over GST control) |

| Sequence | binding signal |
| --- | --- |
| TAACCA | 1.09 fold enrichment (6-mer frequency, TF over GST control) |
| ACTGCA | 1.01 fold enrichment (6-mer frequency, TF over GST control) |
| ATTGTC | 1.2 fold enrichment (6-mer frequency, TF over GST control) |
| AGGAAA | 2.19 fold enrichment (6-mer frequency, TF over GST control) |
| AGATGC | 1.12 fold enrichment (6-mer frequency, TF over GST control) |
| ATTCAG | 1.08 fold enrichment (6-mer frequency, TF over GST control) |
| TTGCAC | 1.22 fold enrichment (6-mer frequency, TF over GST control) |
| CGGTCT | 1.1 fold enrichment (6-mer frequency, TF over GST control) |
| TCCTTA | 2.6 fold enrichment (6-mer frequency, TF over GST control) |
| CCGCTA | 1.41 fold enrichment (6-mer frequency, TF over GST control) |
| TGCGAC | 1.2 fold enrichment (6-mer frequency, TF over GST control) |
| CCCCGG | 1.3 fold enrichment (6-mer frequency, TF over GST control) |
| CACCCG | 1.19 fold enrichment (6-mer frequency, TF over GST control) |
| TGCACC | 1.16 fold enrichment (6-mer frequency, TF over GST control) |
| TGGGCT | 1.32 fold enrichment (6-mer frequency, TF over GST control) |
| CCAAAT | 1.01 fold enrichment (6-mer frequency, TF over GST control) |
| ATGTCC | 1.65 fold enrichment (6-mer frequency, TF over GST control) |
| TGATCC | 1.35 fold enrichment (6-mer frequency, TF over GST control) |
| TACAAG | 1.06 fold enrichment (6-mer frequency, TF over GST control) |
| TTCACA | 1.12 fold enrichment (6-mer frequency, TF over GST control) |
